In PubChem BioAssay (NCI):
This is part of a sample that, as a whole, favours compounds with a hit. Of some 83,000 tested, about 20% had one in any assay.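 Plates (96-well) were seeded with cells, treated with compound at one concentration, and incubated for 48 hours before percent growth was determined.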 Values without a mark were called inactive. The source made the active and inactive calls. The calls were made as follows: active = growth percent below 10; inactive = the rest.

Key:
Experiment in all cases: NCI-60 one-dose screen, 48 h (100 = growth as untreated, 0 = no growth, -100 = all killed)
Conditions in all cases: 10 µM
NCI-H23 lung = tested on: NCI-H23 lung
NCI-H226 lung = tested on: NCI-H226 lung
NCI-H322M lung = tested on: NCI-H322M lung
HOP-62 NSCLC = tested on: HOP-62 NSCLC
NCI-H460 lung = tested on: NCI-H460 lung
NCI-H522 lung = tested on: NCI-H522 lung
A549/ATCC NSCLC = tested on: A549/ATCC NSCLC
786-0 renal = tested on: 786-0 renal
COLO 205 colon = tested on: COLO 205 colon
DU-145 prostate = tested on: DU-145 prostate

Compound | growth (NCI-H23 lung) | growth (NCI-H226 lung) | growth (NCI-H322M lung) | growth (HOP-62 NSCLC) | growth (NCI-H460 lung) | growth (NCI-H522 lung) | growth (A549/ATCC NSCLC) | growth (786-0 renal) | growth (COLO 205 colon) | growth (DU-145 prostate)
N=C(N)c1ccc(-c2ccc(-c3cccs3)o2)cc1 | 85.1% | 67.5% | 12.8% | 64.7% | 0.151% (active) | 61.9% | 45.4% | 62.3% | -97.4% (active) | 57.9%
N#CCCN1C/C(=C/c2ccc(Cl)cc2)C(=O)/C(=C/c2ccc(Cl)cc2)C1 | -29.9% (active) | -56.8% (active) | -22.1% (active) | -58% (active) | -49.9% (active) | -82.2% (active) | -35.9% (active) | -70.5% (active) | -84.3% (active) | -30.7% (active)
CC1(C)Cc2c(sc3ncn4nc(-c5ccc(O)cc5)nc4c23)CO1 | 90.9% | 57.9% | 90.4% | 79.2% | 63.2% | 53.5% | 63% | 74.9% | 114% | 76.1%
COc1cc([C@@H]2c3cc4c(cc3C(Br)[C@H]3COC(=O)[C@H]23)OCO4)cc(OC)c1OC (stereo not given in full) | 4.09% (active) | 97.8% | 42.2% | -13% (active) | -50.8% (active) | -46.5% (active) | -24% (active) | 9.16% (active) | -88.4% (active) | -82.4% (active)
CCOC(=O)C1CCc2c(ccc3ccccc23)N1CCC#N (stereo not given) | 89.7% | 98.7% | 85.7% | 101% | 109% | 93.3% | 104% | 100% | 119% | 111%
c1ccc(CO[C@H]2CO[C@H]3[C@@H]2OC[C@H]3OCc2ccccc2)cc1 | 107% | 101% | 101% | 97.7% | 110% | 100% | 111% | 104% | 100% | 119%
COc1ccc(Nc2ccnc(NCCNc3ccnc4cc(Cl)ccc34)n2)cc1 | 48.8% | 49.7% | 64.7% | 74.6% | 47.4% | 43.9% | 47% | 59.4% | 38.8% | 61.4%
CS(=O)(=O)Nc1ccc(Nc2c3ccccc3nc3cc([N+](=O)[O-])ccc23)cc1 | 1.7% (active) | 0.761% (active) | 62.6% | 19.2% | 0.406% (active) | -51.5% (active) | 16.5% | 6.96% (active) | 17.1% | 8.04% (active)
COc1ccc(-c2nc(-c3nc4cc(Cl)c(Cl)cc4[nH]3)c3ccccn23)cc1 | 67.5% | 44.5% | 48.4% | -11.7% (active) | 41.5% | 55.9% |  | 0.945% (active) | 88.4% | 47.5%
Cc1ccc2oc3nc(C)c(C(=O)NCc4ccccc4)cc3c(=O)c2c1 | 83.8% | 104% | 76.8% | 100% | 41.4% | 76.7% | 73.5% | 55.6% | 23.8% | 86.9%
C#Cc1ccc(-n2c(/C=C/c3ccc(Cl)c(F)c3)nc3ncccc3c2=O)cc1 | 18.3% | -74.5% (active) | -25% (active) | -57.6% (active) | -25.8% (active) | -66.7% (active) | -8.32% (active) | 7.88% (active) | -90.2% (active) | 3.49% (active)
COc1ccc(-c2nc(-c3nc4cc(Cl)c(F)cc4[nH]3)c3ccccn23)cc1 | 85.8% | 85.1% | 69.6% | 89.5% | 81.1% | 39.5% |  | 79.9% | 79.1% | 80.3%
Cc1ccc(NC(=O)NC2CCCCC2)cc1 | 108% | 95.5% | 92.2% | 96.1% | 102% | 82.8% |  | 98.6% | 105% | 114%
CC(=O)/C(=C/c1ccccc1)C(=O)CC(C)C | 100% | 106% | 116% | 115% | 99.8% | 95.2% |  | 95.9% | 100% | 92.8%
CCOC(=O)CCC(NC(=O)c1ccc(N)cc1)C(=O)OCC (stereo not given) | 99.1% | 103% | 108% | 96% | 118% | 80.5% |  | 110% | 105% | 112%
CC(C)(C)c1ccc(N2CSC(=S)N(c3ccc(C(C)(C)C)cc3)C2)cc1 | 86.5% | 93.2% | 86.7% | 88.2% | 91.7% | -14.2% (active) |  | 103% | 92.5% | 123%
NC1(C(=O)O)CSSC1 | 49.8% | 60.5% | 109% | 35.9% | 13.3% | 121% |  | 107% | 102% | 78.8%
COc1ccccc1CNCCCN1C(=O)c2ccc3c4c(ccc(c24)C1=O)C(=O)N(CCCN)C3=O | -34.7% (active) | 47.3% | -30.7% (active) | 18.7% | -50.8% (active) | -79.1% (active) | -28% (active) | 4.32% (active) | -87.5% (active) | -95.6% (active)
COc1ccc(-c2nc3sc(-c4ccc(OC)cc4)c(-c4ccc(OC)cc4)n3c2/C=C/c2ccc(C(C)C)cc2)cc1 | 95.6% | 90.9% | 96.5% | 95.1% | 101% | 76.5% |  | 99.2% | 107% | 115%
COc1cc(-c2cc(/C=C/C(=O)c3ccc(Cl)c(Cl)c3)[nH]n2)cc(OC)c1OC | 101% | 81.7% | 62.7% | 75.9% | 79.4% | 38% |  | 69.7% | 78% | 62.4%
c1ccc([C@H]2CN3CCSC3=N2)cc1 | 96.8% | 97.4% | 101% | 109% | 114% | 90.8% | 102% | 99.3% | 106% | 92.1%
CN(C)N=Nc1nn(C(=O)Nc2ccc(Cc3ccccc3)cc2)c2ccccc12 | 61% | 69.2% | 81.3% | 70.6% | 11.4% | 42.3% |  | 49.9% | -53.4% (active) | 60.8%
OCC1OC(n2cnc3c(N/N=C\c4ccccn4)ncnc32)C(O)C1O (stereo not given) | 27.1% | 11.3% | 7.28% (active) | 10% | 1.62% (active) | 38.7% |  | 16.2% | 22.7% | 17.7%
Fc1ccc2nc(-c3nc(-c4ccccc4)n4ccccc34)[nH]c2c1 | 57% | -11.9% (active) | -9.9% (active) | -76.2% (active) | -57% (active) | -41.2% (active) | -22.6% (active) | 0.317% (active) | 16.1% | -6.4% (active)
O=C1CC[C@@H]2CCCC[C@@H]2C1 | 99.9% | 105% | 110% | 96.7% | 112% | 90.3% |  | 103% | 108% | 123%
N=C(N)c1ccc(-c2ccc(-c3cccs3)s2)cc1 | 83.8% | 82.3% | 2.2% (active) | 86.6% | -72.4% (active) | 76.4% | -44.8% (active) |  | -96.6% (active) | 0.967% (active)
O=C(Nc1cccc(-n2cc(-c3ccncc3)c(-c3cc(O)cc(Cl)c3)n2)c1)Nc1ccc(Cl)c(C(F)(F)F)c1 | 10.5% | 41.2% | 45% | 8.99% (active) | 3.75% (active) | -16% (active) | 8.81% (active) | -29.8% (active) | 63.4% | 18.7%
COc1cc(Cl)cc(-c2nn(-c3cccc(NC(=O)Nc4ccc(Cl)c(C(F)(F)F)c4)c3)cc2-c2ccncc2)c1 | 0.301% (active) | -2.82% (active) | 18.7% | 13.5% | 2.76% (active) | -10.4% (active) |  | -4.76% (active) | -48.3% (active) | 15.2%
Cc1ccc(N=Nc2c(N)nc(N)[nH]c2=O)cc1C | 101% | 93.5% | 83.1% | 92.9% | 107% | 92.1% |  | 91.2% | 112% | 117%
